# Laboratory results published in PubChem BioAssay AID2111 (National Center for Advancing Translational Sciences (NCATS), 2009).
# “And” between values parts separate entries of the source, which are not always exact repeats. Equal values may be shown once. The source made the active and inactive calls. The call rests on the fitted dose curve; in most records, active means well fitted curve in either direction with a large enough effect; inconclusive means small, poorly fitted or top-dose-only effect; inactive means no such curve, though single readings can be large or run the other way.
# Biological target: Lysosomal alpha-glucosidase (Homo sapiens) (UniProt P10253)
# Assay: Confirmation of Inhibitors and Activators of Human alpha-Glucosidase From Spleen Homogenate Using an Alternate Red Fluorescent Susbtrate
# Details: resorufin-glucoside fluorescence; series mostly up to 62.8 µM
# Description: NIH Chemical Genomics Center [NCGC] NIH Molecular Libraries Probe Production centers Network [MLPCN] MLPCN Grant: 1R03MH084841-01 Assay Submitter (PI): Wei Zheng NCGC Assay Overview: Alpha-glucosidase is responsible for hydrolysis of terminal, non-reducing 1,4-linked alpha-D-glucose residues with release of alpha-D-glucose. It is a lysosomal hydrolase that is required for the degradation of a small percentage (1-3%) of cellular glycogen in human. Deficiency of this enzyme results in glycogen-storage disease type II (GSDII), also referred to as Pompe disease, an autosomal recessive disorder. Structurally normal glycogen is accumulated in lysosomes and cytoplasm in affected patients, primarily in muscle tissues. Excessive glycogen storage within lysosomes may interrupt normal functioning of other organelles and leads to cellular injury. In turn, this leads to enlargement and dysfunction of the entire organ involved (eg, cardiomyopathy and muscle weakness). It has reported that the improper folding and trafficking of alpha-glucosidase resultinged from the genetic mutations may account for a significant number of Pomrope patients. […] We optimized this alpha-glucosidase assay in 1536-well plate format for identifying the novel small molecule inhibitors with the structures other than the sugar analogs in order to develop the new pharmacological chaperones. In particular, this assay is directed towards discovering compounds active in a more natural setting, tissue homogenate, that may have been missed by screens of the purified enzyme under more stringent conditions. This assay attempted to confirm hits from the primary screening using an alternate fluor than the primary screen used.
# NCGC Assay Protocol Summary: This is a fluorogenic enzyme assay with Resorufin-alpha-D-glucopyranoside as the substrate and human spleen homogenate containing alpha-glucosidase as the enzyme preparation. Upon hydrolysis of this fluorogenic substrate, the resulting product, resorufin (which excites at 573 nm and emits at 610 nm) can be detected by a fluorescence plate reader. Data were normalized to the controls for basal activity (without enzyme) and 100% activity (with enzyme). The AC50 values were determined from concentration-response data modeled with the standard Hill equation. Assay buffer: 50 mM citric acid (titrated with potassium phosphate to pH 5.0), 0.01% Tween-20 (pH 5.0 is an optimal condition for this enzyme assay) 1536-well assay protocol for the alpha-glucosidase from human spleen homogenate: (1) Add 2 ul/well spleen homogenate (1 ug) (2) Add 23 nL compounds in DMSO solution. The final titration was 0.5 nM to 58 uM. (3) Add 2 ul of substrate (1 mM final) (4) Incubate at 37 C for 40 min (5) Add 2 ul stop solution (1M NaOH and 1M Glycine mixture, pH 10) (6) Detect the assay plate in a ViewLux plate reader (PerkinElmer) with […]. Keywords: Alpha-glucosidase, Pompe Disease, pharmacological chaperone, chaperone therapy, high throughput screening, alpha-glucosidase inhibitor, MLSMR, MLSCN, NIH Roadmap, qHTS and NCGC
row,Compound,Potency
1,CCCN1CNc2c(c(=O)[nH]c(=S)n2CCc2ccc(C)cc2)C1,14.1 µM (active)
2,O=C1Cc2cc(S(=O)(=O)N3CCN(c4ccc(Cl)cc4)CC3)ccc2N1,inactive
3,CCCN1CNc2c(c(=O)[nH]c(=S)n2CCc2cccc(C)c2C)C1,3.98 µM (active)
4,CCCN1CNc2c(c(=O)[nH]c(=S)n2CCc2ccc(OCC)c(OCC)c2)C1,7.94 µM (active)
5,CCCN1CNc2c(c(=O)[nH]c(=S)n2Cc2ccc(OC)c(OC)c2)C1,5.01 µM (active)
6,CCCN1CNc2c(c(=O)[nH]c(=S)n2CCc2cccc(Cl)c2Cl)C1,0.891 µM (active)
7,OCCNc1nc(-c2cccs2)nc2ccccc12,inactive
8,CCCN1CNc2c(c(=O)[nH]c(=S)n2CCc2ccc(OC)cc2)C1,25.1 µM (active)
9,COc1ccc(CCn2c(=S)[nH]c(=O)c3[nH]cnc32)cc1OC,inactive
10,CCCN1CNc2c(c(=O)[nH]c(=S)n2CCc2ccc(Cl)cc2)C1,11.2 µM (active)
11,CCCN1CNc2c(c(=O)[nH]c(=S)n2CCc2ccccc2OC)C1,14.1 µM (active)
12,CC(=O)Nc1ccc(S(=O)(=O)N2CCN(c3ccc(C(C)=O)cc3)CC2)cc1,inactive
13,CCCN1CNc2c(c(=O)[nH]c(=S)n2CCc2cc(C)cc(C)c2)C1,4.47 µM (active)
14,CC(=O)c1ccc(N2CCN(S(=O)(=O)c3ccc4c(c3)oc(=O)n4C)CC2)cc1,inactive
15,CCCN1CNc2c(c(=O)[nH]c(=S)n2CCc2c(C)cccc2C)C1,2.82 µM (active)
16,O=C1Cc2cc(S(=O)(=O)N3CCNCC3)ccc2N1,inactive
17,CCCCN1C[C@H](O)[C@@H](O)[C@H](O)[C@H]1CO,inactive
18,CCCN1CNc2c(c(=O)[nH]c(=S)n2CCc2ccc(OC)cc2OC)C1,8.91 µM (active)
19,CCCN1CNc2c(c(=O)[nH]c(=S)n2CCc2cc(OC)cc(OC)c2)C1,7.94 µM (active)
20,CCCN1CNc2c(c(=O)[nH]c(=O)n2CCc2ccc(OC)c(OC)c2)C1,15.8 µM (active)

row,Compound,Potency
1,CCCN1CNc2c(c(=O)[nH]c(=S)n2CCC(C)C)C1,inactive
2,O=S(=O)(c1ccc(Cl)cc1)N1CCN(c2nc(-c3cccs3)nc3ccccc23)CC1,inactive
3,O=c1[nH]cc(CCc2ccccc2)c2ncncc12,inactive
4,CCCN1CNc2c(c(=O)[nH]c(=S)n2CCc2c(Cl)cccc2Cl)C1,5.01 µM (active)
5,CC(=O)N1CCN(c2ccc(NS(=O)(=O)c3ccc4c(c3)CC(=O)N4)cc2)CC1,inactive
6,Cc1ccc(N2CCN(S(=O)(=O)c3ccc4c(c3)CC(=O)N4)CC2)cc1,inactive
7,COc1ccc(CCn2c(=S)[nH]c(=O)c3nccnc32)cc1OC,inactive
8,O=C1Cc2cc(S(=O)(=O)N3CCN(c4cccc(C(F)(F)F)c4)CC3)ccc2N1,8.41 µM [inhibitor] (active)
9,CC(=O)c1ccc(N2CCN(S(=O)(=O)c3ccc4[nH]c(=O)[nH]c4c3)CC2)cc1,inactive
10,CCCN1CNc2c(c(=O)[nH]c(=S)n2CCc2cccc(C)c2)C1,15.8 µM (active)
11,O=C1Cc2cc(S(=O)(=O)N3CCN(c4ccc(O)cc4)CC3)ccc2N1,11.9 µM [inhibitor] (active)
12,CC(=O)c1ccc(N2CCN(S(=O)(=O)c3ccc4c(c3)C(Cl)(Cl)C(=O)N4)CC2)cc1,20.6 µM [inhibitor] (active) and 32.6 µM [inhibitor] (active)
13,COc1ccc(C#Cc2cnc(Cl)c3cncnc23)cc1OC,inactive
14,CC(=O)c1ccc(N2CCN(S(=O)(=O)c3ccc4c(c3)OCC(=O)N4)CC2)cc1,inactive
15,CCCN1CNc2c(c(=O)[nH]c(=S)n2CCc2ccc(OC)c(OC)c2)C1,8.91 µM (active)
16,CCCN1CNc2c(c(=O)[nH]c(=S)n2CCCc2ccccc2)C1,35.5 µM (active)
17,CCCN1CNc2c(c(=O)[nH]c(=S)n2CCc2c(OC)cccc2OC)C1,35.5 µM (active)
18,COc1ccc(CCn2c3c(c(=O)[nH]c2=S)CN(C(C)C)CN3)cc1OC,12.6 µM (active)
19,CC(=O)c1ccc(N2CCN(S(=O)(=O)c3ccc4c(c3)CCC(=O)N4)CC2)cc1,inactive
20,O=C1Cc2cc(S(=O)(=O)N3CCN(c4ccc(F)cc4)CC3)ccc2N1,59.5 µM [inhibitor] (active)
